Source: PubChem BioAssay (several laboratories)
GDH-TPI counter-1 = inhibits GDH-TPI coupling enzymes, artifact for Mtb FBA screen | GDH-TPI coupled enzyme counterscreen, NADH absorbance | inhibition, % at 4.8 µM | actives 1.2% (n = 360,000); in the data active means inhibition above about 30%;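 further: 0% = DMSO wells and 100% = wells lacking the enzyme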
BJeLR viability = BJeLR cell viability loss | BJeLR (HRASV12) viability, CellTiter-Glo ATP luminescence, 48 h | inhibition, % (test concentration not listed) | actives 0.17% (n = 300,000); in the data active means inhibition above about 50%
PrPC surface inh = reduces human prion protein on the cell surface | inhibition, % at 13.8 µM | AID 720596 | cell surface PrPC, TR-FRET read-out | actives 0.43% (n = 370,000); in the data active means inhibition above about 24%; further: 0% = median of the test wells and 100% = reference compound wells
RecA intein inh = Mtb RecA intein splicing inhibition | cell-free RecA intein splicing, fluorescence | inhibition, % (test concentration not listed) | actives 0.75% (n = 290,000) | P9WHJ3; in the data active means inhibition above about 30%;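 further: 0% = vehicle wells and 100% = reference inhibitor control wells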
FBA Mtb inh = inhibitors of M. tuberculosis fructose-bisphosphate aldolase | P9WQA3 | purified M. tuberculosis FBA, fluorescence read-out | inhibition, % at 1 µM | actives 2.3% (n = 360,000) | AID 588726;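 further: 0% = vehicle and 100% = reference inhibitor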
Target sequence (P9WQA3 whole entry, looked up): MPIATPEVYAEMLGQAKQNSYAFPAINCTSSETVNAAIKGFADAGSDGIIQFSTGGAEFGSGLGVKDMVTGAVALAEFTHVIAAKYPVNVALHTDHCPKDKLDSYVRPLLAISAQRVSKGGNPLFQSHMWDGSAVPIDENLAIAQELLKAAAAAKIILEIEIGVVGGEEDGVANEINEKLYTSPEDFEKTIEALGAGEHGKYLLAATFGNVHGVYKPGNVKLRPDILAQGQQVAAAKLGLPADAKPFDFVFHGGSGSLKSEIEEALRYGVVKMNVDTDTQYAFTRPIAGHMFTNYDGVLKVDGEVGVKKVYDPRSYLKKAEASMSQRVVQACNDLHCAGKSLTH
Mtb FBA inh conf = Mtb FBA inhibition, confirmed; inhibition, % at 1 µM; purified M. tuberculosis FBA, fluorescence read-out; actives 78% (n = 5,600); AID 651616; shares compounds with FBA Mtb inh;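 further: 0% = vehicle wells and 100% = reference inhibitor wells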
GDH-TPI counter-2 = counter-screen for M. tuberculosis FBA inhibitors: GDH-TPI coupled enzyme inhibition | inhibition, % at 1 µM | actives 81% (n = 5,600) | AID 652141 | shares compounds with FBA Mtb inh | GDH-TPI coupled enzyme counterscreen, fluorescence; in the data active means inhibition above about 10%
Numbers without * were called inactive. Rows were chosen to be rich in hits. Some 4.2% of all compounds tested hit in one or more screens of this group. Unless noted, no stated cut-off is given here; in the data, active means inhibition above about 27%; inactive means the rest.

For Cc1ccc(NC2=C(Cl)C(=O)OC2OC(=O)c2ccco2)cc1 (stereo not given) the results were GDH-TPI counter-1 -10.6, BJeLR viability -13.7, PrPC surface inh 2.3, RecA intein inh -0.4 and FBA Mtb inh -4.3.
`CC1(C(=O)NCc2ccccc2)Cc2c(-c3ccc4c(c3)OCO4)ccnc2O1` (stereo not given) gave GDH-TPI counter-1 -12.4, PrPC surface inh -0.2, FBA Mtb inh 68.6*, Mtb FBA inh conf 109.1* and GDH-TPI counter-2 104.7*.
COc1ccc(-c2nc(NC(=O)CSc3nnc(C)s3)ns2)cc1 was read as GDH-TPI counter-1 10.2, BJeLR viability 14.2, RecA intein inh 1.3, FBA Mtb inh 41.2*, Mtb FBA inh conf 4.5 and GDH-TPI counter-2 -3.9.
For COC(=O)c1scc2c(=O)cc(C(F)(F)F)[nH]c12 the results were GDH-TPI counter-1 -3.1, BJeLR viability -10.1, PrPC surface inh -11.1, RecA intein inh inactive, FBA Mtb inh 29.4* and GDH-TPI counter-2 active.
Cc1cc(C)cc(N(CC(=O)NC2CCC(C)CC2)S(=O)(=O)c2ccc(C(C)(C)C)cc2)c1 (stereo not given) was read as PrPC surface inh 1.1.
`C#CCNC(=O)C[C@H]1C[C@@]2(C(=O)OCC)CCCC3=C2N(CCC3)C1=O` gave PrPC surface inh 1.1.
CCC(C(=O)N1CCN(Cc2ccc3c(c2)OCO3)CC1)n1c(=O)[nH]c2ccccc2c1=O (stereo not given) was read as GDH-TPI counter-1 7.1, BJeLR viability -4.4, PrPC surface inh 2.1, RecA intein inh -2.7, FBA Mtb inh 32.7*, Mtb FBA inh conf 123.7* and GDH-TPI counter-2 108.7*.
For COc1ccc(S[C@]2(C(=O)N3CCN(c4ncccn4)CC3)CC(=O)N(C(=O)Nc3ccc(C)c(Cl)c3)[C@@H]2c2ccc(OC)cc2)cc1 the results were PrPC surface inh -3.8.
Screening CCOc1ccccc1NC(=O)CSc1nc2nc(-c3cccs3)cc(C(F)(F)F)c2c(=O)[nH]1 returned GDH-TPI counter-1 12.8, BJeLR viability -0.5, PrPC surface inh 3.8, RecA intein inh -4.8, FBA Mtb inh 58.4*, Mtb FBA inh conf 73.4* and GDH-TPI counter-2 50.1*.
Screening CN(C)c1ncccc1-c1nc2ccccc2s1 returned GDH-TPI counter-1 12.9, BJeLR viability -2.7, PrPC surface inh -2.5, RecA intein inh -9.4, FBA Mtb inh 30.3*, Mtb FBA inh conf 30.6* and GDH-TPI counter-2 17.2*.
`COC(=O)CN(c1ccccc1F)S(=O)(=O)c1ccccc1` gave GDH-TPI counter-1 -10.6, BJeLR viability -12.3, PrPC surface inh 9.6, RecA intein inh 3.0 and FBA Mtb inh 0.2.
`CCC(=O)NC(c1cccs1)c1cc(Cl)c2ccccc2c1O` (stereo not given) gave GDH-TPI counter-1 -3.6, PrPC surface inh 5.0, FBA Mtb inh 39.2*, Mtb FBA inh conf 116.5* and GDH-TPI counter-2 79.8*.
`Cc1ccc(-c2nnc(SCC(=O)NN=Cc3c[nH]c4ccccc34)n2-c2ccccc2)cc1` gave PrPC surface inh 10.5.
Screening COc1cccc(-c2nc(-c3ccc4c(c3)-c3ccccc3S4(=O)=O)c(-c3ccccc3)[nH]2)c1OC returned GDH-TPI counter-1 18.6, BJeLR viability -10.3, PrPC surface inh 10.7, RecA intein inh -49.8, FBA Mtb inh 30.7*, Mtb FBA inh conf -2.5 and GDH-TPI counter-2 -3.1.
Screening COCCNC(=O)c1cc2c(-c3ccccc3F)nn(C)c2s1 returned GDH-TPI counter-1 15.9, BJeLR viability -0.6, PrPC surface inh 1.8, RecA intein inh 1.3, FBA Mtb inh 35.1*, Mtb FBA inh conf 116.9* and GDH-TPI counter-2 88.0*.
For Cc1cc([N+](=O)[O-])c(C)cc1-c1ccc(/C=N/n2cnnc2)o1 the results were GDH-TPI counter-1 20.0, BJeLR viability 5.6, PrPC surface inh -2.4, RecA intein inh -0.2 and FBA Mtb inh -2.5.
`COC(=O)c1cc(-c2ccc(F)cc2OCc2ccccc2)c(=O)n2c1CCC2` gave PrPC surface inh 4.0.
For O=c1oc2cccnc2n1CCS(=O)(=O)c1ccc(F)cc1 the results were GDH-TPI counter-1 8.0, BJeLR viability -0.9, PrPC surface inh 6.5, RecA intein inh -0.5, FBA Mtb inh 39.0*, Mtb FBA inh conf 4.5 and GDH-TPI counter-2 1.1.
`C=CCN=C1NC(c2ccccc2)C(C(=O)OC)=C(C)N1Cc1ccccc1C(F)(F)F` (stereo not given) gave PrPC surface inh -11.2.
Screening O=C(NN=Cc1ccccc1O)C(O)c1ccccc1 (stereo not given) returned GDH-TPI counter-1 8.7, PrPC surface inh 1.8 and FBA Mtb inh 3.7.
COc1cccc(-c2nc(-c3ccc4c(c3)NC(=O)CO4)cs2)c1 was read as GDH-TPI counter-1 -5.5, BJeLR viability 7.1, PrPC surface inh -14.5, RecA intein inh 6.0 and FBA Mtb inh 0.2.
For COc1ccccc1C1CN(c2ccc(F)cc2F)N=C1c1cccs1 (stereo not given) the results were GDH-TPI counter-1 10.2, BJeLR viability 7.7, PrPC surface inh 9.7, RecA intein inh -12.9, FBA Mtb inh 83.3*, Mtb FBA inh conf 177.3* and GDH-TPI counter-2 131.9*.
For CCOC(=O)[C@]12CCCCC/C=C\1N(CCc1ccc(Cl)cc1)C(=O)[C@H]2CC(=O)N1CCCCC1 the results were PrPC surface inh -2.8.
Screening COc1ccccc1-c1nnc2n1N=C(c1ccc3c(c1)OCO3)CS2 returned PrPC surface inh 13.3.
CCCCc1cc(=O)oc2cc(C)cc(OCC(=O)N3C[C@H]4C[C@@H](C3)c3cccc(=O)n3C4)c12 was read as GDH-TPI counter-1 12.8, BJeLR viability 1.3, PrPC surface inh -2.0, FBA Mtb inh 42.3*, Mtb FBA inh conf 51.2* and GDH-TPI counter-2 37.7*.
Screening O=C1c2ccccc2NC(c2ccccc2)N1Cc1ccccc1 (stereo not given) returned GDH-TPI counter-1 -7.7, BJeLR viability 5.3, PrPC surface inh -1.8, RecA intein inh 5.6, FBA Mtb inh 63.1*, Mtb FBA inh conf 38.5* and GDH-TPI counter-2 15.1*.
`COc1c(OC(C)=O)ccc(/C=C/c2ccc3cccc(OC)c3n2)c1[N+](=O)[O-]` gave GDH-TPI counter-1 26.5, BJeLR viability 0.2, PrPC surface inh -12.0, RecA intein inh 18.5 and FBA Mtb inh -4.3.
Screening Cc1c(C)c2c(OCC(=O)NCc3ccncc3)cc3c(c2oc1=O)CCC(C)(C)O3 returned GDH-TPI counter-1 7.8, BJeLR viability 10.7, PrPC surface inh -4.5, RecA intein inh -0.6, FBA Mtb inh 30.6*, Mtb FBA inh conf active and GDH-TPI counter-2 active.
CCCCNc1c(-c2ccc(-c3cccc(Cl)c3)cc2)nc2ccccn12 was read as GDH-TPI counter-1 10.2, BJeLR viability -2.0, PrPC surface inh 8.0, RecA intein inh -34.7 and FBA Mtb inh 23.4.
NC(=O)c1nsc(C(=O)N(c2ccccc2F)C(C(=O)NCc2ccccc2)c2ccc(O)cc2)c1N (stereo not given) was read as GDH-TPI counter-1 18.7, BJeLR viability 21.9, PrPC surface inh 14.5, RecA intein inh -2.9, FBA Mtb inh 44.8*, Mtb FBA inh conf 7.6 and GDH-TPI counter-2 -7.2.
